In PubChem BioAssay (NCI):
Several values for one entry are separate records, joined by “and”; a condition that tells them apart may be missing. Equal entries are not always repeated. The panel holds about 79,000 compounds, 15% with a hit somewhere; the sample as a whole holds those more often. Cut-off read from the data, not from the text of the source: active = growth inhibition above about 70%; inactive = the rest. Where a SMILES comes first, the peptide text is derived from it. The star is where a group is joined. Boc = CC(C)(C)OC(=O)*; Bn = c1ccc(C*)cc1

Experiments:
[1] = NCI Yeast Anticancer Drug Screen. Data for the rad50 strain (AID 155);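 note: 0% = growth of vehicle-only cultures of the same strain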; conditions: S. cerevisiae rad50 strain growth inhibition; at 50.0 µM; stronger effect = higher value
In short: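 Compounds were tested on a yeast strain with an engineered DNA damage repair alteration; the reported value is growth inhibition normalised to vehicle treatment.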

[2] = NCI Yeast Anticancer Drug Screen. Data for the mec2-1 strain (AID 157); conditions: S. cerevisiae mec2-1 strain, at 50.0 µM, stronger effect = higher value
In short: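 Readout is yeast growth inhibition, normalised to vehicle-treated controls, in the mec2-1 strain exposed to compound.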

[3] = NCI Yeast Anticancer Drug Screen. Data for the sgs1 mgt1 strain (AID 161);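 note: 0% = growth of cultures given vehicle only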; conditions: S. cerevisiae sgs1 mgt1 strain, at 50.0 µM, stronger effect = higher value
In short: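 Yeast cells carrying a defined DNA-repair defect were exposed to test compounds. Growth inhibition was measured relative to vehicle-treated controls.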

[4] = NCI Yeast Anticancer Drug Screen. Data for the cln2 rad14 strain (AID 165);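 note: 0% = growth equal to vehicle treated cultures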; conditions: S. cerevisiae cln2 rad14 strain, at 50.0 µM, stronger effect = higher value
In short: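 Relative to vehicle controls, growth inhibition of compound-treated cln2 rad14 yeast was recorded.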

[5] = NCI Yeast Anticancer Drug Screen. Data for the bub3 strain (AID 167); conditions: S. cerevisiae bub3 mutant strain, at 50.0 µM, stronger effect = higher value
In short: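 Growth of a checkpoint-deficient yeast mutant is measured after compound exposure. Values represent inhibition relative to vehicle.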

[6] = NCI Yeast Anticancer Drug Screen. Data for the mlh1 rad18 strain (AID 175); conditions: S. cerevisiae mlh1 rad18 strain growth inhibition; at 50.0 µM; stronger effect = higher value
In short: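 Test agents were incubated with a yeast strain of defined genotype (DNA damage repair defect). Inhibition of growth was derived by comparison with vehicle-exposed cultures.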

Measured: growth inhibition

CCOC(=O)C1CN(C)CC(c2ccccc2)C1=O (stereo unspecified)
inactive: [1] 12.3% and -8.7% | [2] 14.9% and 1% | [3] 16.1% and -3.5% | [4] -10.4% and -25.1% | [5] 9.25% and -4.45% | [6] 11.1% and 5.6%

O=C1CCOC2=C1COC2=O
inactive: [1] -30.7% and 9.5% | [2] -6.05% and 17.6% | [3] -2.4% and -0.6% | [4] -25.6% and 12.3% | [5] -7.95% and 19.6% | [6] -1.2% and 16.6%

O=C(O)c1cc(N=Nc2ccc([N+](=O)[O-])cc2)ccc1O
inactive: [1] 51.1% and 26.6% | [2] -34% and 8.2% | [3] -13.7% and 12.2% | [4] 10.2% and -34.8% | [5] 9.75% and 27.4% | [6] 18.2% and 49%

CC(=O)OCC(OC(C)=O)C(OC(C)=O)C(OC(C)=O)C(C=NN(C(C)=O)S(=O)(=O)c1ccc(/C=C2\NC(=O)N(C)C2=O)cc1)OC(C)=O (stereo unspecified)
inactive: [1] 10.8% and 20.4% | [2] 5.25% and -9.85% | [3] 19.9% and 15.7% | [4] 12.8% and 33.5% | [5] 12.7% and 12.6% | [6] 22.8% and 12.1%

Cc1ccc(CCO)cc1
inactive: [1] 2.3% and 2.65% | [2] 0.95% and 2.6% | [3] 6.95% and -28.1% | [4] 0.5% and -47.2% | [5] -4.9% and -6.4% | [6] -2.75% and 0.35%

CC(=O)OCC(OC(C)=O)C(OC(C)=O)C(OC(C)=O)C(COC(=O)c1ccccc1)OC(=O)c1ccccc1 (stereo unspecified)
inactive: [1] 4.35% and 18.9% | [2] -3.75% and 5.75% | [3] -10.6% and -4.1% | [4] -21.1% and 3.7% | [5] 4.35% and -0.35% | [6] 2.15% and 10.3%

NC(=O)c1nnn(Cc2ccccc2)c1N
inactive: [1] 5.55% and 31.2% | [2] 5.6% and -1.5% | [3] -3.05% and -4.65% | [4] -4.65% and -1.95% | [5] 6.9% and -5.2% | [6] 9.6% and 3.3%

CC(=O)OC1OC(C)C(OC(C)=O)C(OC(C)=O)C1OC(C)=O (stereo unspecified)
inactive: [1] 6.8% and 1.65% | [2] -4.1% and 1.8% | [3] -5.85% and 11.7% | [4] -0.15% and 4.05% | [5] 4.5% and -4.2% | [6] -15.6% and 10.3%

O=C(NNC(=S)NC1OC(CO)C(O)C(O)C1O)c1cccc(C(=O)NNC(=S)NC2OC(CO)C(O)C(O)C2O)n1 (stereo unspecified)
inactive: [1] 1.45% | [2] 19.9% and -22.6% | [3] 31.4% and 25.2% | [4] 21.4% and 7.8% | [5] 17.1% and 8.4% | [6] 27.4% and 14.9%

C1CN(CCN2CCOCC2)CCO1
inactive: [1] 0.9% and 7.9% | [2] 18.1% and 13% | [3] 9.35% and 13.6% | [4] -26.6% and -40.6% | [5] 10.6% and 28.9% | [6] 7.7% and 14%

OCC1CCCCO1 (stereo unspecified)
inactive: [1] 0.3% and 1.8% | [2] -13.7% and -6.7% | [3] 2.4% and -24.7% | [4] -1.65% and -37.9% | [5] 7.65% and -10.8% | [6] 3% and -8.4%

COCC1OC(OC)C(OC)C(OC)C1OC (stereo unspecified)
inactive: [1] -4.45% and 3.1% | [2] -13% and -0.5% | [3] 8.35% and -0.1% | [4] -49.7% and 1.25% | [5] -21.1% and 1.3% | [6] -4.8% and -4.25%

O=C1NC(=O)C(CO)(c2ccccc2)N1 (stereo unspecified)
inactive: [1] 14.2% and 7.65% | [2] 2% and -11.6% | [3] 6% and -1.85% | [4] -18.6% and 46.5% | [5] 0.95% and 10.4% | [6] 7.2% and 21.4%

Nc1ccc(S(=O)(=O)Nc2cnc3ccccc3n2)cc1
inactive: [1] -11.1% and -2.05% | [2] -1.95% and -1.25% | [3] 2.25% and -5.9% | [4] -20.2% and -30.1% | [5] -11.2% and -10.6% | [6] -4.45% and -6.45%

C=Cc1c(C)c2cc3[nH]c(cc4nc(cc5nc(cc1[nH]2)C(C)=C5CCC(=O)O)C(CCC(=O)O)=C4C)c(C)c3C=C
inactive: [1] 6.5% and 13% | [2] 1.5% and -13.3% | [3] 9.05% and 12.7% | [4] 10.2% and 10.5% | [5] 0.65% and -0.1% | [6] 32.6% and 27.1%

COc1ccc(COC(=O)NCC(=O)NC(C)C(=O)NC(Cc2ccccc2)C(=O)OCc2ccccc2)cc1 (stereo unspecified)
inactive: [1] -6.5% and 3.15% | [2] -10.4% and -13.6% | [3] -14.9% and -1.9% | [4] -21.1% and -17.6% | [5] -0.7% and 1.65% | [6] 4.25% and 6.25%

CNC(=O)C(CC(C)C)NC(=O)C(C)NC(=O)C(Cc1ccc(OCc2ccccc2)cc1)NC(=O)C(COCc1ccccc1)NC(=O)OC(C)(C)C (stereo unspecified) (Boc-S(Bn)Y(Bn)AL-NHMe; configuration not given here)
inactive: [1] -7.2% and -29.6% | [2] -17.5% and -21.1% | [3] -20.1% and -17% | [4] 17.1% and 6.9% | [5] 25% and -1.35% | [6] 1.1% and -0.25%

CSCCC(NC(=O)CN)C(=O)O (stereo unspecified)
inactive: [1] 8.7% and -6.35% | [2] -14.6% and -11.8% | [3] 3% and -2.45% | [4] 14.4% and 0.15% | [5] -7.15% and -13.8% | [6] 5.35% and -7.05%

O=C(/C(=N/N(C(=O)c1ccccc1)c1ccccc1)c1ccccc1)c1ccccc1
inactive: [1] 29.4% and 22.2% | [2] 5.2% and -1.9% | [3] 19% and 16.8% | [4] -12.4% and 16.6% | [5] -3.85% and -6.05% | [6] 8.65% and 26.4%

CC1CC(=O)C2CC1C2(C)C (stereo unspecified)
inactive: [1] 18% and 27.3% | [2] -9.05% and 0.3% | [3] -2.15% and 11.7% | [4] -0.85% and 12.1% | [5] 6% and 14.1% | [6] -6.1% and 23.9%

CCOC(=O)C(NC(C)=O)C(C)=O (stereo unspecified)
inactive: [1] 32.5% and 10.9% | [2] -7% and -5.65% | [3] 13.1% and 8.85% | [4] -4.15% and -11.7% | [5] 1.55% and -3.15% | [6] -5.85% and 11.9%
